Data on 20 compounds can be found in PubChem BioAssay (NCI).

This is part of a sample that, as a whole, favours compounds with a hit. Of some 79,000 tested, about 15% had one in any assay. A number with no mark means an inactive call. Calls of active or inactive are those of the source. No stated cut-off is given here; in the data, active means growth inhibition above about 70%; inactive means the rest.

The nature of assay [1]: NCI Yeast Anticancer Drug Screen. Data for the rad50 strain (AID 155).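 Further: 0% = growth of vehicle-only cultures of the same strain.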 The note with it: S. cerevisiae rad50 strain growth inhibition, hits give high values; at 50.0 µM unless noted. The essentials:
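Relative growth inhibition (compound vs vehicle) was measured in yeast with a defined repair-gene alteration.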

Assay [2] is described as follows: NCI Yeast Anticancer Drug Screen. Data for the mec2-1 strain (AID 157). Particulars: S. cerevisiae mec2-1 strain, hits give high values; at 50.0 µM unless noted. The essentials:
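Growth inhibition is read against vehicle-treated controls after compound exposure of the mec2-1 yeast strain, which is defective in DNA damage repair or cell cycle control.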

Assay [3] is described as follows: NCI Yeast Anticancer Drug Screen. Data for the sgs1 mgt1 strain (AID 161).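 Further: 0% = growth of cultures given vehicle only.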 Particulars: S. cerevisiae sgs1 mgt1 strain, hits give high values; at 50.0 µM unless noted. In short, it runs like this: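 Compounds are added to genetically altered yeast, and growth is compared with cultures given vehicle alone to give percent inhibition.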
Assay [4] can be described thus: NCI Yeast Anticancer Drug Screen. Data for the cln2 rad14 strain (AID 165).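 Further: 0% = growth equal to vehicle treated cultures.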 The note with it: S. cerevisiae cln2 rad14 strain, hits give high values; at 50.0 µM unless noted. The essentials: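 Growth inhibition, relative to vehicle-treated controls, is the read-out. The test organism is a yeast strain with defined genetic alterations, cln2 rad14.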
Assay [5] in a line: NCI Yeast Anticancer Drug Screen. Data for the bub3 strain (AID 167). Particulars: S. cerevisiae bub3 mutant strain, hits give high values; at 50.0 µM unless noted. In short, it runs like this:
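Screening used yeast with an engineered genetic alteration affecting cell cycle control. Compound-exposed cultures were compared with vehicle cultures, and reduced growth was taken as inhibition.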

Assay [6] can be described thus: NCI Yeast Anticancer Drug Screen. Data for the mlh1 rad18 strain (AID 175). Particulars: S. cerevisiae mlh1 rad18 strain growth inhibition, hits give high values; at 50.0 µM unless noted. In short, it runs like this: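 Cells of a genetically altered yeast strain, deficient in DNA damage repair, were treated with compound. Their growth was then compared with that of vehicle-treated cultures to give inhibition.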

`CN(C(=O)c1cccc([N+](=O)[O-])c1)C1CCCCC1`: the growth inhibition in assay [1] was 2.6%; in assay [2], 34.5%; in assay [3], 32.6%; in assay [4] it was -4.7%; in assay [5], 22.4%; in assay [6] it was 14.2%.
As to `O=C(O)c1cc(C(=O)O)cc(C(=O)O)c1`, the growth inhibition in assay [1] was -1.55%; in assay [2] it was -16.2%; in assay [3], -8.1%; in assay [4] it was -56.9%; in assay [5], -3.05%; in assay [6] it was -30.1%.
For `CCOC(=O)CC(=O)Cc1ccccc1`, the growth inhibition is -23.3% in assay [1]; -16.6% in assay [2]; -6.25% in assay [3]; -43.8% in assay [4]; -13.2% in assay [5]; -19.1% in assay [6].
On to `ClB1NB(Cl)NB(Cl)N1`, for which the growth inhibition in assay [1] is -9.45%; in assay [2], -33.8%; in assay [3], -9.95%; in assay [4], -7%; in assay [5], -11.9%; in assay [6], 3.55%.
On to `Cc1cccc(OC(=O)NC2CCCCC2)c1`, for which the growth inhibition in assay [1] was 3.5%; in assay [2], -4.25%; in assay [3], -13.2%; in assay [4], -72.3%; in assay [5], 6.5%; in assay [6], -13.3%.
For `FC(F)(F)c1cc(NC(=S)SCc2ccc3c(c2)OCO3)ccc1Cl`, the growth inhibition in assay [1] was 73.5% (active); in assay [2] it was 63.9%; in assay [3] it was 73.3% (active); in assay [4], 38.5%; in assay [5] it was 59.2%; in assay [6], 84% (active).
Take `CS(=O)(=O)OCCN(CCOS(C)(=O)=O)c1ccc([N+](=O)[O-])cc1[N+](=O)[O-]`: the growth inhibition in assay [1] was 22.6%; in assay [2], -5.8%; in assay [3], -0.2%; in assay [4], 24.8%; in assay [5], -3.95%; in assay [6], 13.6%.
`O=[N+]([O-])c1ccc(CS(=O)Cc2ccccc2)cc1` (stereo not given): the growth inhibition in assay [1] was 10.9%; in assay [2], -18.6%; in assay [3], 1.35%; in assay [4], 0.05%; in assay [5], 6.75%; in assay [6], 31.7%.
Turning to `CC1(C)N=C(N)N=C(N)N1CCCOc1ccc(N)cc1`, the growth inhibition in assay [1] was 33.2%; in assay [2], -4.65%; in assay [3], 11.8%; in assay [4] it was 5.2%; in assay [5], -3.55%; in assay [6] it was 1.1%.
With `N#CC1C(=O)C(=O)N(c2ccccc2)C1=O` (stereo not given), the growth inhibition is -6.1% in assay [1]; -6.85% in assay [2]; -24.7% in assay [3]; 3.15% in assay [4]; -1.85% in assay [5]; -6.25% in assay [6].
In the case of `Oc1ccccc1/C=N/N1C(=S)N(C23CC4CC(CC(C4)C2)C3)C(=Nc2ccccc2)C1=Nc1ccccc1`, the growth inhibition was -8.55% in assay [1]; -16.2% in assay [2]; -23.2% in assay [3]; 2.35% in assay [4]; -3% in assay [5]; -14.3% in assay [6].
`Cc1ccc(-c2ccc(C)cc2C(=O)O)c(C(=O)O)c1`: the growth inhibition in assay [1] is -21.8%; in assay [2] it was 1%; in assay [3], 4%; in assay [4], -28.1%; in assay [5], -2.5%; in assay [6], -15.3%.
As for `Nc1nc(-c2cc(Br)ccc2N=NN2CCCCC2)nc2ccc(Br)cc12`, the growth inhibition is 82.2% (active) in assay [1]; 37.2% in assay [2]; 79.5% (active) in assay [3]; 46% in assay [4]; 22.3% in assay [5]; 70.8% (active) in assay [6].
Take `O=C(OCCCl)c1ccc(Cl)c(Cl)c1`: the growth inhibition in assay [1] was 5.75%; in assay [2] it was -20.1%; in assay [3] it was 7.05%; in assay [4], 9%; in assay [5] it was 3.75%; in assay [6], -19.9%.
On to `CN(CC#CC#CCN(C)c1ccccc1)c1ccccc1`, for which the growth inhibition was -14.2% in assay [1]; -28.1% in assay [2]; -13.6% in assay [3]; -27% in assay [4]; -35.2% in assay [5]; -20.1% in assay [6].
Regarding `Cc1cc(C)c(-c2noc(-c3ccc(Cl)cc3)c2C2=NCCN2)c(C)c1`, the growth inhibition in assay [1] is 29.9%; in assay [2], 18.3%; in assay [3] it was 18.1%; in assay [4], 38.6%; in assay [5], 17.7%; in assay [6] it was 8.45%.
Turning to `Cc1ccc(OC(=O)Oc2ccc(C)cc2)cc1`, the growth inhibition in assay [1] was 18.8%; in assay [2] it was 1.9%; in assay [3] it was 4.35%; in assay [4] it was -6.9%; in assay [5] it was 7.05%; in assay [6], 18%.
Turning to `O=C(Nc1ccccc1Cl)c1cc2cc(N=Nc3ccc(Br)cc3)ccc2oc1=O`, the growth inhibition in assay [1] is 0.55%; in assay [2], 9.75%; in assay [3], -3.8%; in assay [4], 9.6%; in assay [5] it was -7.05%; in assay [6], -3.5%.
Take `O=c1oc2ccccc2c(O)c1Cc1ccccc1Cc1c(O)c2ccccc2oc1=O`: the growth inhibition in assay [1] was 4.4%; in assay [2], 4.65%; in assay [3] it was -13.2%; in assay [4], 10.9%; in assay [5] it was -19.9%; in assay [6], 65%.
Consider `O=C(c1ccccc1)C(C(Nc1ccccc1)c1ccccc1)N1CCOCC1` (stereo not given), for which the growth inhibition is 6.65% in assay [1]; -5% in assay [2]; -16% in assay [3]; -47.3% in assay [4]; 27.4% in assay [5]; 22.6% in assay [6].
